In PubChem BioAssay one finds z-score and composite z-score data, which are given here for nine compounds.

Activity calls are given as the source filed them.

Assay [1] can be described thus: E. coli DRC41 culture turbidity changes, primary screen, E. coli filamentation inducer project, strain DRC41, OD650, 48 h (AID 1152).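 Also: E. coli MC1000 strain DRC41 lacking acrAB efflux pump and sulA.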 Particulars: E. coli DRC41 (acrAB sulA), higher = more signal, called active from +8 up or from −8 down.
A short description of assay [2]: small-molecule binders of probe aLefty1, primary screen, biochemical, small-molecule microarray, 635/667 nm fluorescence (AID 1153).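 Also: score merges spot fluorescence with signal-to-noise ratio from the scanned slide images.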 The settings on record: higher = more signal.
Assay [3] is described as follows: PSAC antagonists in infected red cells, primary screen, cell-based, P. falciparum Indochina, OD700, 1 h (AID 1154). The settings on record: P. falciparum Indochina infected RBC osmotic lysis, higher = more signal, called active from +8 up or from −8 down.
Assay [4] is described as follows: PSAC antagonists in infected red cells, primary screen, cell-based, P. falciparum Indochina, OD700, 2 h (AID 1155).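 Also: lysis reports solute entry through the parasite surface anion channel PSAC; channel blockers reduce lysis of infected cells.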 Particulars: P. falciparum Indochina infected erythrocytes, osmotic lysis OD700; higher = more signal, called active from +8 up or from −8 down.
A short description of assay [5]: osmotic lysis modulators in infected erythrocytes, primary screen, PSAC antagonist project, cell-based, P. falciparum Indochina, OD700, 3 h (AID 1156). Particulars: higher = more signal, called active from +8 up or from −8 down.
The nature of assay [6]: PSAC antagonists in infected red cells, primary screen, cell-based, P. falciparum Indochina, OD700, 18 h (AID 1157). The settings on record: P. falciparum Indochina infected erythrocytes, osmotic lysis OD700, 18 h; higher = more signal, called active from +8 up or from −8 down.
Assay [7] in a line: modulators of S6 phosphorylation in cells, primary screen, cell-based, A549, cytoblot, luminescence, serum-stimulated (AID 1158).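 Also: serum-stimulated A549 lung adenocarcinoma cells; signal is phosphorylated S6 detected by cytoblot immunostaining with HRP secondary.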 Particulars: A549 phospho-S6 cytoblot, 5 h, higher = more signal.
For assay [8], the target named is NADPH oxidase 2 (Homo sapiens) (UniProt P04839). Put plainly: NOX2-dependent H2O2 signal modulators, primary screen, NOX inhibitor project, cell-based, HEK293-NOX2, PMA-stimulated, Amplex Red fluorescence (AID 1159). Also: test concentration not given here. Particulars: 45 min, higher = more signal, called active from +8 up or from −8 down.
The target in assay [9] is NADPH oxidase 4 (Homo sapiens) (UniProt Q9NPH5). As to the kind of experiment: NOX4-dependent H2O2 signal modulators, primary screen, NOX inhibitor project, cell-based, HEK293-NOX4, tetracycline-induced, Amplex Red fluorescence (AID 1160). The settings on record: 45 min, higher = more signal, called active from +8 up or from −8 down.
The target of assay [10] is NADPH oxidase 5 (Homo sapiens) (UniProt Q96PH1). Put plainly: NOX5-dependent H2O2 signal modulators, primary screen, NOX inhibitor project, cell-based, HEK293-NOX5, Amplex Red fluorescence (AID 1161). Particulars: HEK293-NOX5, ionomycin, 45 min, higher = more signal.
Assay [11] is described as follows: A549 cell viability effects, profiling panel, calcein-AM fluorescence, 48 h, basal (AID 1162). Also: test concentration not given here. Particulars: higher = more signal.
Assay [12] is described as follows: adipocyte viability effects, profiling panel, cell-based, 3T3-L1 adipocytes, calcein-AM fluorescence, 48 h, basal (AID 1163). Also: test concentration not given here. The settings on record: 3T3-L1 adipocytes viability, higher = more signal.
Assay [13] is described as follows: HepG2 cell viability effects, profiling panel, calcein-AM fluorescence, 48 h, basal (AID 1164). Also: test concentration not given here. Particulars: higher = more signal.
Assay [14] is described as follows: MM1S cell viability effects, profiling panel, calcein-AM fluorescence, 48 h, basal (AID 1165).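 Also: viability of MM1S multiple myeloma cells under basal unstimulated conditions; test concentration not given here.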 The settings on record: higher = more signal.
Assay [15] can be described thus: basal RPMI8226 viability, no added stimulus, profiling panel, cell-based, calcein-AM fluorescence, 48 h, PK04 Diversity Set (AID 1166).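 Also: cells grown under basal conditions without added stimulus; test concentration not given here.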 The settings on record: RPMI8226 myeloma viability, higher = more signal.
Assay [16] can be described thus: basal HepG2 mitochondrial membrane potential changes, profiling panel, cell-based, JC-1 fluorescence, 24 h, 100 nL compound (AID 1167). Also: test concentration not given here. The settings on record: higher = more signal.
The nature of assay [17]: basal 3T3-L1 adipocyte mitochondrial potential changes, profiling panel, cell-based, JC-1 fluorescence, 3T3-L1 adipocytes, 24 h, 100 nL compound (AID 1168). Also: test concentration not given here. Particulars: JC-1 mitochondrial fluorescence, higher = more signal, called active from +8 up or from −8 down.
A short description of assay [18]: basal RPMI8226 mitochondrial membrane potential changes, profiling panel, cell-based, JC-1 fluorescence, 24 h, 100 nL compound (AID 1169). Also: test concentration not given here. Particulars: RPMI8226 myeloma, JC-1 mitochondrial potential fluorescence, higher = more signal.
Assay [19] is described as follows: basal MM1S mitochondrial membrane potential changes, profiling panel, cell-based, JC-1 fluorescence, 24 h, 100 nL compound (AID 1170). Also: test concentration not given here. The settings on record: higher = more signal.
Assay [20] in a line: A549 lung cancer cell viability effects, profiling panel, resazurin fluorescence, 24 h, PK04 Diversity Set (AID 1171). Also: test concentration not given here. The settings on record: higher = more signal, called active from +8 up or from −8 down. Background: Resazurin is reduced to fluorescent resorufin, in cell work by metabolically active cells.

Chain of NADPH oxidase 4 (Homo sapiens) (Q9NPH5 whole entry, looked up): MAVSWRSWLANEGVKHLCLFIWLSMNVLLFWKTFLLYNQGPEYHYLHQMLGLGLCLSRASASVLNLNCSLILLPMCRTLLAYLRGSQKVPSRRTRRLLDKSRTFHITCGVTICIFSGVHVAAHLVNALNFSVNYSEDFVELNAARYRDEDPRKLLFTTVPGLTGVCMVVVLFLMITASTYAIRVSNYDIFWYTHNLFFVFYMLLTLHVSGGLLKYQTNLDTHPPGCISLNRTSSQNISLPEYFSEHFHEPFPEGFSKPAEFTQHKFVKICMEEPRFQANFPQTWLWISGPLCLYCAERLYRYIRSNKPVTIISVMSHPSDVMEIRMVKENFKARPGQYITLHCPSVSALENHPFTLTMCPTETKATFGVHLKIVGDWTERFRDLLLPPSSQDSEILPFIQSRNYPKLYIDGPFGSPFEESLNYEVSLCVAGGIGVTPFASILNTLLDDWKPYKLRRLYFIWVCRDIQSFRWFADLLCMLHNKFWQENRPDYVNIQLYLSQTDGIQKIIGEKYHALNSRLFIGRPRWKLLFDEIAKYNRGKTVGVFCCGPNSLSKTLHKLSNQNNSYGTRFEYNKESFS
Chain of NADPH oxidase 2 (Homo sapiens) (P04839 whole entry, looked up): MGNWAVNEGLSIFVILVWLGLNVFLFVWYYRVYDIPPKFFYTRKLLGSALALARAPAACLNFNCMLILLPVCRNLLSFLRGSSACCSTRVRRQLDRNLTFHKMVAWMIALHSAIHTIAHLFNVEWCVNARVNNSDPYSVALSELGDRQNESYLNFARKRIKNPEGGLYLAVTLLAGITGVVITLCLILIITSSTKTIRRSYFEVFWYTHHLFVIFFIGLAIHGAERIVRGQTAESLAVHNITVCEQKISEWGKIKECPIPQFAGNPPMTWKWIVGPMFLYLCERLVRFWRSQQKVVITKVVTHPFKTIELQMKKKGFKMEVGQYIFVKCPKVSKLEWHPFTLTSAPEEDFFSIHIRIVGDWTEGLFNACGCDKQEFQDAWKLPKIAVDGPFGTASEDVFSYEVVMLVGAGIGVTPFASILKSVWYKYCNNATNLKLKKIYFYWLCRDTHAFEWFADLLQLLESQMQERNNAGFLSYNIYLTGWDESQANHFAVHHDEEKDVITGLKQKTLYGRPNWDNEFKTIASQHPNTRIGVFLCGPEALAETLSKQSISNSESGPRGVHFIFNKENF
Chain of NADPH oxidase 5 (Homo sapiens) (Q96PH1 whole entry, looked up): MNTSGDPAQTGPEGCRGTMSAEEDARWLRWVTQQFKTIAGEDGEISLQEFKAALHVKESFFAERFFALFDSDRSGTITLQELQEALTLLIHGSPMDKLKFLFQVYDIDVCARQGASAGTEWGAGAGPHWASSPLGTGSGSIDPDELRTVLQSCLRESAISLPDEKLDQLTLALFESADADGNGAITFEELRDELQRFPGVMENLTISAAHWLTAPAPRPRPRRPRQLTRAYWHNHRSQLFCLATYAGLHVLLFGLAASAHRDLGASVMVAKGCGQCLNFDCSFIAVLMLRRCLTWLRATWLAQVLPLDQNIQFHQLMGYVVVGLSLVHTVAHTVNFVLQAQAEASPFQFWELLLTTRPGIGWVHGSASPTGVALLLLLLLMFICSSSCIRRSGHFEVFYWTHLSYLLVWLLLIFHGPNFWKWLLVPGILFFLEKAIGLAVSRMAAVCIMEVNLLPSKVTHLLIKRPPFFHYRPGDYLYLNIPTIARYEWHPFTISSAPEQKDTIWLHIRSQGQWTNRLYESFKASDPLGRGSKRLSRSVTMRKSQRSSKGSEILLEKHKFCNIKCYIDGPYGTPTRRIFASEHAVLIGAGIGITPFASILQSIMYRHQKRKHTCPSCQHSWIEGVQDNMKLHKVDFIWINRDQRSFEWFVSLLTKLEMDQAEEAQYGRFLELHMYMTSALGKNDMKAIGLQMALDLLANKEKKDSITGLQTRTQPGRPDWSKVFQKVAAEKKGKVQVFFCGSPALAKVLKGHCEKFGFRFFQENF

On to `COCCCNC(=O)[C@@]1(CCC(=O)OC(C)(C)C)COC(c2ccc(OCCCO)cc2)=N1`, for which the z-score in assay [1] was 0.42 (inactive); in [3], 23.6 (active); in assay [4] it was 4.91 (inactive); in [5], 0.873 (inactive); in assay [6], 0.766 (inactive); in assay [7], -0.169. In addition, the z-score was -2.51 (inactive) in assay [8]; 0.195 (inactive) in assay [9]; -0.0784 in assay [10]; -0.487 in assay [11]; 0.129 in assay [12]; -0.642 in assay [13]. The z-score in [14] was -1.43; in [15], -0.24; in [16], 0.195; in assay [17], -1.05 (inactive); in assay [18], -0.438; in assay [19] it was 0.012. Besides, the z-score in [20] was 2.45 (inactive). For the same compound, the composite z-score in assay [2] turned out to be 0.205.

In the case of `O=C(NCC(O)CO)C1N=C(c2ccc(OCCCO)cc2)N(c2ccccc2)O1` (stereo not given), the z-score was -0.0446 (inactive) in [1]; 13.5 (active) in assay [3]; 1.49 (inactive) in assay [4]; 0.257 (inactive) in assay [5]; 0.594 (inactive) in [6]; 0.0265 in [7]. In addition, the z-score was -1.68 (inactive) in [8]; -1.05 (inactive) in assay [9]; -0.583 in [10]; -0.508 in assay [11]; -0.293 in [12]; 0.285 in assay [13]. Also, the z-score in assay [14] is 1.22; in assay [15], -1.53; in [16], 0.499; in [17] it was -0.761 (inactive); in [18], -0.877; in assay [19], 0.571. For the same compound, the z-score in assay [20] is -0.0914 (inactive). In assay [2], this compound gave a composite z-score of -0.316.

On to `CC(=O)OCC1C2CC[C@H]3C(OCc4ccc(F)cc4C(F)(F)F)OC[C@]4(C)[C@H]3C2=C(CN4C(=O)OC(C)(C)C)[C@H](C)C1COC(C)=O` (stereo not given in full), for which the z-score is -2.4 (inactive) in [1]; 1.07 (inactive) in assay [3]; 0.678 (inactive) in [4]; 1.04 (inactive) in [5]; 0.593 (inactive) in assay [6]; -0.239 in assay [7]. Moreover, the z-score in assay [8] is -0.896 (inactive); in [9], -2.29 (inactive); in [10] it was -1.51; in [11], -0.647; in assay [12], -0.0623; in [13], -0.174. In addition, the z-score is -2.29 in [14]; -1.93 in [15]; 2.61 in assay [16]; -0.984 (inactive) in assay [17]; -0.606 in assay [18]; -1.3 in assay [19]. Besides, the z-score in assay [20] is 0.892 (inactive). The composite z-score in assay [2] was found to be 0.498.

In the case of `C=C(CCCC)C(=O)CC[C@H](OC(=O)c1ccccc1-c1ccccc1C(=O)O)c1ccc(OCCO)cc1`, the z-score was 0.418 (inactive) in [1]; 12.3 (active) in assay [3]; 1.38 (inactive) in assay [4]; 1.49 (inactive) in [5]; 0.847 (inactive) in assay [6]; -0.265 in [7]. For the same compound, the z-score was 0.135 (inactive) in assay [8]; -0.406 (inactive) in [9]; -1.59 in assay [10]; -0.107 in assay [11]; 0.251 in assay [12]; -0.549 in assay [13]. Further, the z-score in [14] is -3.19; in assay [15], -3.37; in assay [16], 0.236; in assay [17], -0.245 (inactive); in assay [18], -0.346; in [19], 0.258. Also, the z-score in assay [20] is 0.52 (inactive). The compound further showed a composite z-score in assay [2] of -0.199.

Consider `N#Cc1ccc(C(O)C2C=CC3C(=O)NC(=O)C3N2Nc2ccc(Cl)cc2Cl)cc1` (stereo not given), for which the z-score in assay [1] is -1.18 (inactive); in assay [3] it was 13.7 (active); in assay [4], 2.42 (inactive); in [5], 2.15 (inactive); in assay [6] it was 1.39 (inactive); in [7], -1.29. The z-score in assay [8] was -1.23 (inactive); in assay [9], -5.23 (inactive); in [10], -2.75; in assay [11], -0.918; in assay [12], 0.325; in [13], -0.726. For the same compound, the z-score is -0.399 in assay [14]; -0.408 in assay [15]; -1.35 in assay [16]; -1.05 (inactive) in assay [17]; -0.356 in assay [18]; 0.153 in assay [19]. The z-score in [20] was -0.123 (inactive). The same compound came in with a composite z-score in assay [2] of 0.243.

For the compound `C=CCC(OC(C)=O)[C@@H]1[C@@H](N(Cc2cccc3ccccc23)C(=O)c2ccc(-c3ccccc3)cc2)c2cc(OCCCO)ccc2N1C(=O)Cc1ccc2ccccc2c1` (stereo not given in full), the z-score is -0.662 (inactive) in assay [1]; 0.36 (inactive) in [3]; 0.35 (inactive) in assay [4]; -0.428 (inactive) in assay [5]; 0.309 (inactive) in [6]; -0.242 in [7]. In addition, the z-score in assay [8] is -1.49 (inactive); in assay [9] it was 1.15 (inactive); in assay [10], 0.311; in assay [11], -0.217; in assay [12], 0.153; in assay [13] it was 0.581. In addition, the z-score is -1.54 in assay [14]; -0.729 in assay [15]; 1.9 in assay [16]; -0.407 (inactive) in [17]; -0.342 in assay [18]; 0.164 in [19]. In assay [20], the z-score was 0.706 (inactive). The composite z-score in [2] is -0.0164.

As to `COc1ccc(C(=O)Nc2cccc(CN3C(=O)[C@]4(O[C@H](CC(=O)N5Cc6ccccc6C[C@H]5CO)[C@@H]([Si](C)(C)c5ccc(OC)cc5)[C@@H]4C)c4ccccc43)c2)cc1`, the z-score is 1.66 (inactive) in [1]; 4.02 (inactive) in [3]; 1.49 (inactive) in assay [4]; 0.887 (inactive) in assay [5]; 1.04 (inactive) in assay [6]; 0.568 in assay [7]. Further, the z-score is 0.0795 (inactive) in assay [8]; 0.701 (inactive) in assay [9]; 2.01 in [10]; -0.969 in [11]; 1.3 in assay [12]; -1.05 in assay [13]. Also, the z-score is -0.253 in assay [14]; -2.56 in assay [15]; 0.729 in assay [16]; -0.458 (inactive) in [17]; -0.93 in assay [18]; -0.313 in assay [19]. Also, the z-score in [20] is -1.31 (inactive). This compound registered a composite z-score in [2] of 0.423.

Consider `COc1cc(OC)c(C(O)C2C=CC3C(=O)N(c4ccccc4)C(=O)C3N2Nc2ccc(C(C)C)cc2)cc1Br` (stereo not given), for which the z-score in assay [1] is 0.857 (inactive); in assay [3], 2.94 (inactive); in [4], 1.93 (inactive); in assay [5] it was -0.255 (inactive); in [6], 1.49 (inactive); in assay [7] it was -1.06. For the same compound, the z-score in assay [8] is 0.0256 (inactive); in assay [9] it was -3.73 (inactive); in [10] it was -2.24; in [11], 2.48; in assay [12] it was -1.15; in assay [13] it was 1.49. Besides, the z-score in assay [14] is -0.534; in assay [15], -0.203; in assay [16] it was -0.115; in assay [17], -0.171 (inactive); in [18], -0.126; in assay [19], -0.66. The z-score in [20] was -0.101 (inactive). The same compound returned a composite z-score in assay [2] of -0.0889.

`O=C1[C@@H]2[C@@H](CC(COc3ccccc3)=C([C@H](O)CCc3ccccc3)[C@@H]2CO)C(=O)N1Cc1ccccc1`: the z-score was 0.17 (inactive) in assay [1]; 27.8 (active) in assay [3]; 21.8 (active) in assay [4]; -0.602 (inactive) in assay [5]; 2.05 (inactive) in [6]; 0.05 in assay [7]. Moreover, the z-score in assay [8] is -2.32 (inactive); in assay [9], -0.526 (inactive); in assay [10] it was -1.59; in [11], -0.137; in assay [12], -0.331; in assay [13], -1.32. Moreover, the z-score in [14] is -3.23; in [15], -3.48; in [16], 0.325; in [17], -0.0321 (inactive); in assay [18], -1.04; in assay [19] it was -1.33. For the same compound, the z-score in [20] was -0.833 (inactive). In assay [2], this compound showed a composite z-score of -0.0867.
